In PubChem BioAssay AID1159580 (chemical genetic matrix, 2015):
About 2,000 (36%) of roughly 5,500 compounds were called active. Not shown: some 18% with an inconclusive outcome. Cut-off read from the data, not from the text of the source: active = normalized growth mostly below about 0.91 (no sharp cut-off); inconclusive = no clear call, values can overlap the other calls; inactive = mostly above about 0.92. The list shows a part of the results.

Test: chemical genetic growth profiling, strain panel (AID 1159580);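 note: tested at 20 µM; growth read once vehicle control cultures reached saturation at 30 °C; 1 = growth at the plate median or of vehicle wells; lower values mean less growth of the strain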
Conditions: S. cerevisiae deletion strains, growth OD

Measured: normalized growth

CC(C)NCC(O)COc1ccc(CCOCC2CC2)cc1 (configuration not stated)
inactive: locus YAL040C, strain CLN3, hits give low values 1.05 | locus YCL061C, strain MRC1 (second series), hits give low values 1 | locus YER002W, strain NOP16, hits give low values 1.03 | locus YGR078C, strain PAC10, hits give low values 0.994 | locus YMR307W, strain GAS1, hits give low values 0.998 | locus YNL153C, strain GIM3, hits give low values 1.01 | locus YNL175C, strain NOP13, hits give low values 1.02 | locus YNL197C, strain WHI3, hits give low values 1.03 | locus YNL224C, strain SQS1, hits give low values 1.01 | locus YOR083W, strain WHI5 (second series), hits give low values 1.05 | locus YPL055C, strain LGE1, hits give low values 0.998 | locus YPL241C, strain CIN2, hits give low values 1
